# Assay results published in the supplement of paper PMC10981050.
# Structures can show the parent of a compound that is named as a salt.
# Test system: MARIMO
# Experiment: cell viability relative to vehicle control; higher = less cytotoxic
# Settings: 10 µM; SRSF2 genotype: SRSF2 P95H/wt
# How it was run: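 After removal of identity-inconsistent compounds, the Selleck bioactive, kinase and epigenetic probe libraries were screened on CRISPR-edited mutant clones and isogenic wild-type clones of four leukaemia lines. Plates were 384-well, each well holding 2000 cells in 50 µL medium and receiving a single 10 µM acoustically dispensed dose. CellTiter-Glo luminescence was read 48 h later, after the supernatant was taken off. Genedata Screener was used to express viability as percent of the on-plate vehicle control.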
row,SMILES,cell viability [%]
1,O=C(Nc1cc(Cl)cc2c1[nH]c1cnccc12)c1cccnc1,111
2,Cc1cc(-c2ccc(/N=N/c3ccc4c(S(=O)(=O)O)cc(S(=O)(=O)O)c(N)c4c3O)c(C)c2)ccc1/N=N/c1ccc2c(S(=O)(=O)O)cc(S(=O)(=O)O)c(N)c2c1O [Evans Blue],63.8
3,COc1cc(N2CCN(C)CC2)ccc1Nc1ncc2c(n1)N(C)c1ccccc1C(=O)N2,97.7
4,COc1cc2c(cc1OC)-c1cc3ccc(OC)c(OC)c3c[n+]1CC2 [Palmatine chloride],81
5,C[C@H]1CO[C@@H]2Cn3cc(C(=O)NCc4ccc(F)cc4F)c(=O)c(O)c3C(=O)N12,90.2
6,CN(C)CCc1c[nH]c2ccc(Cn3cncn3)cc12 [Rizatriptan Benzoate (Maxalt)],76.2
7,Cc1ccc(NC(=O)C2(c3ccc4c(c3)OC(F)(F)O4)CC2)nc1-c1cccc(C(=O)O)c1 [VX-809 (Lumacaftor)],115
8,C=CC(=O)Nc1cccc(Nc2nc(Nc3ccc(Oc4ccnc(C(=O)NC)c4)cc3)ncc2F)c1,83.4
9,Cc1cc(Nc2ncc(Cl)c(Nc3ccccc3S(=O)(=O)C(C)C)n2)c(OC(C)C)cc1C1CCNCC1 [Ceritinib (LDK378)],0.2
10,C[C@@H](Oc1cc(-n2cnc3ccc(CN4CCN(C)CC4)cc32)sc1C(N)=O)c1ccccc1C(F)(F)F,35.9
11,CC(C)c1onc(-c2c(Cl)cccc2Cl)c1COc1ccc(/C=C/c2cccc(C(=O)O)c2)c(Cl)c1,94.5
12,C[C@@H]1O[C@@H](O[C@H]2[C@H](Oc3cc(O)c(C(=O)CCc4ccc(O)cc4)c(O)c3)O[C@H](CO)[C@@H](O)[C@@H]2O)[C@H](O)[C@H](O)[C@H]1O [Naringin Dihydrochalcone (Naringin DC)],102
13,CC(=O)[C@H]1CC[C@H]2[C@@H]3CCC4=CC(=O)CC[C@]4(C)[C@H]3CC[C@]12C [Progesterone (Prometrium)],60.7
14,CCOc1cc(C=O)ccc1OC(C)=O [Ethyl vanillin acetate],105
15,Clc1ccc(CSC(Cn2ccnc2)c2ccc(Cl)cc2Cl)cc1 (configuration not stated) [Sulconazole Nitrate],46.5
16,Cc1[nH]c(/C=C2\C(=O)Nc3ccc(S(=O)(=O)Cc4c(Cl)cccc4Cl)cc32)c(C)c1C(=O)N1CCC[C@@H]1CN1CCCC1,76.3

row,SMILES,cell viability [%]
1,CN(C)CCCC1(c2ccc(F)cc2)OCc2cc(C#N)ccc21 (configuration not stated) [Citalopram HBr],94.2
2,Cc1cc(Nc2cc(N)ncn2)c(=O)n2c1C(=O)NC21CCCCC1,86
3,COc1ccc2c(c1O)-c1c(O)c(OC)cc3c1[C@H](C2)[N+](C)(C)CC3 [Magnoflorine],98
4,CN1CCN(c2ccc(Nc3cc(-c4cccc(-n5ccc6cc(C7CC7)cc(F)c6c5=O)c4CO)cn(C)c3=O)nc2)CC1,18.2
5,Cc1cccc(C)c1N(CC(=O)Nc1ccc(-c2ncon2)cc1)C(=O)C1CCS(=O)(=O)CC1 [Amenamevir],94.5
6,O=C1C[C@@H]2[C@@H](CO)[C@H](O)C[C@@H]2O1 [Corey Lactone Diol],105
7,CC(=O)/N=c1/sc(S(N)(=O)=O)nn1C [Methazolamide],106
8,O=C(NCc1ccncc1)C12CC3CC(C1)CC(c1ccc(Cl)cc1)(C3)C2,75.4
9,COc1cc2c(=O)c(-c3ccc(O)cc3)coc2cc1O[C@@H]1O[C@H](CO)[C@@H](O)[C@H](O)[C@H]1O [Glycitin],95.2
10,O=c1cc(-c2ccccc2)oc2c1ccc1ccccc12 [alpha-Naphthoflavone],90.5
11,CC(CN(C)C)Oc1nc(Nc2cc3cccc(Cl)c3cn2)cnc1C#N (configuration not stated),62.2
12,C[C@@H](Oc1ccc2[nH]nc(/C=C/c3cnn(CCO)c3)c2c1)c1c(Cl)cncc1Cl,6.39
13,C1=N/C2=N/c3ccc(OCCN4CCCC4)c(c3)COC/C=C/COCc3cccc(c3)C(=C1)N2 [Pacritinib (SB1518)],0.41
14,C[C@H]1C[C@H]2[C@@H]3CCC4=CC(=O)C=C[C@]4(C)[C@@]3(F)[C@@H](O)C[C@]2(C)[C@@]1(O)C(=O)CO [Betamethasone (Celestone)],86.1
15,OCCN(CCO)c1nc(N2CCCCC2)c2nc(N(CCO)CCO)nc(N3CCCCC3)c2n1 [Dipyridamole (Persantine)],93.1
16,CCOc1ccccc1OC(c1ccccc1)C1CNCCO1 (configuration not stated) [Reboxetine mesylate],81.9
